This is an account of results in PubChem BioAssay (NCI).

This is part of a sample that, as a whole, favours compounds with a hit. Of some 83,000 tested, about 20% had one in any assay.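 The endpoint reported here, percent growth, reads 100 for growth as untreated, 0 for no net growth and -100 for all cells dead.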 Unmarked numbers belong to inactive results. Activity calls are given as the source filed them. The calls were made as follows: active = growth percent below 10; inactive = the rest.

The subject of the assay is DU-145 prostate. Kind of assay: NCI-60 one-dose screen, 48 h (100 = growth as untreated, 0 = no growth, -100 = all killed). Particulars: 10 µM unless noted.
For the molecule `O=C(/C=C1\C(=O)N(Cc2ccccc2)c2ccccc21)c1ccc(OCCN2CCCCC2)cc1`, the growth is 47.5%.
The result for `COc1ccc(CN2C(=O)/C(=C\C(=O)c3ccc(OCCN4CCCC4)cc3)c3ccccc32)cc1` reads 71.9%.
Take `C[C@@H](c1ccc2c(c1)[nH]c1ccc(Cl)cc12)c1nc2ccccc2[nH]1`: the growth was 103%.
In the case of `c1ccc(-c2cn3ccnc3c(-c3ccc4ncn(C5CCCCC5)c4c3)n2)cc1`, the growth was 70.7%.
As for `C[C@@H](c1ccc2c(c1)[nH]c1ccc(Cl)cc12)c1nc2ccc(Cl)cc2[nH]1`, the figure is 90.7%.
For the molecule `COc1cc(CNC(=O)CCCC/C=C/C(C)C)ccc1OCc1nnc(Nc2ccccc2F)o1`, the growth is 88.7%.
As for `Cc1c(CN(C)C)cc(C(C)C)cc1C(C)C`, the figure is 113%; as for `O=S(=O)(O)c1ccc2c(c1)Sc1cc(S(=O)(=O)O)ccc1O2`, 116%; as for `COc1ccc(Cn2cc3c(c2-c2ccccc2)CCc2cnoc2-3)cc1N`, 13.7%.
As for `COc1ccc(/C=C(/C(=O)N2CCN(c3ccc(C)cc3)CC2)c2cc(OC)c(OC)c(OC)c2)cc1N`, the growth is 5.56% (active).
Turning to `C=CCN(C)C`, the growth is 119%.
As for `CCNc1nnc(COc2ccc(CNC(=O)CCCC/C=C/C(C)C)cc2OC)o1`, the figure is 109%; as for `COc1ccc2oc(=O)cc(CN3C(=O)S/C(=C\c4ccc(Cl)cc4)C3=O)c2c1`, 96.5%; as for `CC(C)OC(=O)Nn1cnc2ccccc21`, 103%.
In the case of `COc1ccc(Cn2cc3c(c2-c2ccc(OC)cc2)CCc2cnoc2-3)cc1`, the growth was 10.5%.
